Drawing on PubChem BioAssay (EPA / NIEHS), this text covers outcome and AC50 for eleven compounds.

Records with an inconclusive call do not appear. Activity calls are given as the source filed them. How the source made its calls: active means hit-call score of the fitted dose curve at least 0.9, where 1 is the maximum; inconclusive means response in the unintended direction; inactive means score below 0.9.

For assay [1], the target named is human Vascular Endothelial Growth Factor Receptor 2 (VEGFR2), KDR (gene 3791) (UniProt P35968). As to the kind of experiment: NVS_ENZ_hVEGFR2: NovaScreen (NVS) Enzymatic Assay for human Vascular Endothelial Growth Factor Receptor 2 (VEGFR2) (AID 2283230). In short, it runs like this: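 Cell-free recombinant VEGFR2 kinase, fluorescent substrate with electrophoretic mobility-shift separation; read 1 h after dosing. Screened at 25 uM in duplicate, hits to concentration-response up to 50 uM; loss-of-signal versus DMSO.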
human Vascular Endothelial Growth Factor Receptor 2 (VEGFR2), KDR (gene 3791), sequence (P35968 whole entry, looked up): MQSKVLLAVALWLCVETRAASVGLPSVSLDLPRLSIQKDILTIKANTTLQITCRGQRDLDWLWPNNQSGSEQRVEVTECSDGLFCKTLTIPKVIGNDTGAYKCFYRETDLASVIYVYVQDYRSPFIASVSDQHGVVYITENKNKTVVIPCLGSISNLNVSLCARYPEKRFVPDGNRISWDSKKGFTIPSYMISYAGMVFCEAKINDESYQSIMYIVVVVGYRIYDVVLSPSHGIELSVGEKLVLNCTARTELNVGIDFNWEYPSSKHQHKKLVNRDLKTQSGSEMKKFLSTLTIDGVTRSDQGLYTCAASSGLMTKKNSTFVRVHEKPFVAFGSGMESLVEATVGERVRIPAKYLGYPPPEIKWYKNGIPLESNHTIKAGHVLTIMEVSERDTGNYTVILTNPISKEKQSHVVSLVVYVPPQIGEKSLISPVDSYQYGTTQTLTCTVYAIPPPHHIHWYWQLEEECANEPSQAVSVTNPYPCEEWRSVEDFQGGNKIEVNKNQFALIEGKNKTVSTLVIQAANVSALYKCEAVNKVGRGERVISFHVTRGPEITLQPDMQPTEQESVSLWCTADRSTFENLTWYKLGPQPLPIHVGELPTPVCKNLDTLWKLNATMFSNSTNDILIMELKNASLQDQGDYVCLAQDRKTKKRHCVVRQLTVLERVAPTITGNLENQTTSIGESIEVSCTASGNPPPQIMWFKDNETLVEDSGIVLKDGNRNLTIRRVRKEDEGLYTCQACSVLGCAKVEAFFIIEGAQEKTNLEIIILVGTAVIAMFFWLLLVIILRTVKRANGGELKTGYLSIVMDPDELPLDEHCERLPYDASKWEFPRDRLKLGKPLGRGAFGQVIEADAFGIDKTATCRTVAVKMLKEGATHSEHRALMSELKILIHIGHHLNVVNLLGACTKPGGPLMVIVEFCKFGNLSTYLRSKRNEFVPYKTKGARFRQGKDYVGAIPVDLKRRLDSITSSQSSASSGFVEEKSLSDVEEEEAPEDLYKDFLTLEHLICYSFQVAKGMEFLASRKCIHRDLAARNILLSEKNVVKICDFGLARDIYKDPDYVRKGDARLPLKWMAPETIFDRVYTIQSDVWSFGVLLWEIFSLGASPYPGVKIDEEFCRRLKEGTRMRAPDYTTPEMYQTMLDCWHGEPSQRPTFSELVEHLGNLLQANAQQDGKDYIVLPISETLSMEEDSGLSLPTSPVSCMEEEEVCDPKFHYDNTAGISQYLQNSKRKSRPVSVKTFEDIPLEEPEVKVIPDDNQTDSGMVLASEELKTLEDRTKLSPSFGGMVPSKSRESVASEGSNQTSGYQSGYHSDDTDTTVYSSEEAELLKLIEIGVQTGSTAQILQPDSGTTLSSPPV

For assay [2], the target named is sheep Cyclooxygenase-2 (Cox2), PTGS2 (gene 443460) (UniProt P79208). As to the kind of experiment: NVS_ENZ_oCOX2: NovaScreen (NVS) Enzymatic Assay for sheep Cyclooxygenase-2 (Cox2) (AID 2283231). In short, it runs like this:
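Colorimetric absorbance read-out of COX activity, taken 0.66 hour post-dosing, using native protein from sheep placenta. Single-concentration duplicate screen (25 uM), then singleton concentration-response up to 50 uM for actives.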

Assay [3] concerns the target rat Constitutive Nitric Oxide Synthase (CNOS), Nos1 (gene 24598) (UniProt P29476). As to the kind of experiment: NVS_ENZ_rCNOS: NovaScreen (NVS) Enzymatic Assay for rat Constitutive Nitric Oxide Synthase (CNOS) (AID 2283236). In short, it runs like this: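 Enzyme activity in rat brain membrane preparation, read 1 h after dosing by filter-based radiometric scintillation counting. Primary screen in duplicate at 25 uM; actives (e.g., ≥30% inhibition) then run in concentration-response up to 50 uM.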

For assay [4], the target named is guinea pig Opioid, Kappa 1 Receptor (OpiateK), OPRK1 (gene 100135587) (UniProt P41144). As to the kind of experiment: NVS_GPCR_gOpiateK: NovaScreen (NVS) G Protein-Coupled Receptor Assay for guinea pig Opioid, Kappa 1 Receptor (OpiateK) (AID 2283252).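 Further: radioligand displacement from kappa opioid receptor in guinea pig cerebellar membranes; active means reduced radioligand binding relative to DMSO.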 In short, it runs like this:
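Guinea pig cerebellar membranes, radioligand displacement with filter-based scintillation counting, 2 h after dosing. Primary screen single concentration 25 uM in duplicate; actives retested in concentration series; loss of binding fitted versus DMSO.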

For assay [5], the target named is human Adenosine A1 Receptor (AdoRA1), ADORA1 (gene 134) (UniProt P30542). The assay is described as follows: NVS_GPCR_hAdoRA1: NovaScreen (NVS) G Protein-Coupled Receptor Assay for human Adenosine A1 Receptor (AdoRA1) (AID 2283254). In short, it runs like this: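 Membranes from human cortical tissue were incubated with radioligand and test chemical for 1 hour, then filtered and counted. Activity was taken as signal loss relative to DMSO, screened at 25 uM in duplicate before concentration-response follow-up.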
human Adenosine A1 Receptor (AdoRA1), ADORA1 (gene 134), sequence (P30542 whole entry, looked up): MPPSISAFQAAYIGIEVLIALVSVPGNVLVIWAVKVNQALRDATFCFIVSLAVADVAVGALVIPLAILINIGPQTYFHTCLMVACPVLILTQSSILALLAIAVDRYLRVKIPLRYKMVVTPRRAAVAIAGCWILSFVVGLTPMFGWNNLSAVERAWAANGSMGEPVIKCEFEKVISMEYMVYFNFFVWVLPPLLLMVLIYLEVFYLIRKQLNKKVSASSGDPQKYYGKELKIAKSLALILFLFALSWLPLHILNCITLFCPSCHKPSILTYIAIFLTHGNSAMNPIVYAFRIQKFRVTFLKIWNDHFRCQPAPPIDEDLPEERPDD

Assay [6] concerns the target sheep Cyclooxygenase-1 (Cox1), PTGS1 (gene 443551) (UniProt P05979). The assay is described as follows: NVS_ENZ_oCOX1: NovaScreen (NVS) Enzymatic Assay for sheep Cyclooxygenase-1 (Cox1) (AID 2283239).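 Further: actives reduce cyclooxygenase activity so potencies are for inhibitors.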 In short, it runs like this: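 Colorimetric enzyme readout using sheep seminal-vesicle cyclooxygenase-1, measured 0.66 h post-dosing. Single-concentration duplicates at 25 uM first, then concentration series for actives, with DMSO as baseline and plate controls.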

For assay [7], the target named is bovine Dopamine Receptor (DR), Non-selective Binding, DRD1 (gene 281125) (UniProt Q95136). As to the kind of experiment: NVS_GPCR_bDR_NonSelective: NovaScreen (NVS) G Protein-Coupled Receptor Assay for bovine Dopamine Receptor (DR), Non-selective Binding (AID 2283241). In short, it runs like this: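 Bovine striatal membranes; radioligand displacement read by filtration and scintillation counting 1 h after dosing, loss of signal vs DMSO. Screened in duplicate at 25 uM, then concentration-response for hits.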

Assay [8] has as its target Adenosine receptor A1 (Bos taurus) (UniProt P28190). The assay is described as follows: NVS_GPCR_bAdoR_NonSelective: NovaScreen (NVS) G Protein-Coupled Receptor Assay for bovine Adenosine Receptor (AdoR), Non-selective Binding (AID 2283244). In short, it runs like this: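 Bovine striatal membranes, radioligand displacement binding, 1 h after dosing, filter-based scintillation counting. Screened in duplicate at 25 uM, then concentration-response up to 50 uM; loss of specific binding relative to DMSO.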

A short description of assay [9]: NVS_GPCR_bNPY_NonSelective: NovaScreen (NVS) G Protein-Coupled Receptor Assay for bovine Neuropeptide Y (NPY) Receptor, Non-selective Binding (AID 2283245). In short, it runs like this: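 Bovine hippocampal membranes incubated 1 hour with radioligand and test chemical. Bound ligand measured by filter-based scintillation counting. Single-concentration screen at 25 uM in duplicate, then concentration-response up to 50 uM.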

For assay [10], the target named is human Serotonin, 5-Hydroxytryptamine Receptor 2A (5HT2A), HTR2A (gene 3356) (UniProt P28223). As to the kind of experiment: NVS_GPCR_h5HT2A: NovaScreen (NVS) G Protein-Coupled Receptor Assay for human Serotonin, 5-Hydroxytryptamine Receptor 2A (5HT2A) (AID 2283249). In short, it runs like this: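 Human cortex membranes, cell-free radioligand binding; filter-based scintillation read 1.5 h after dosing. Duplicate screen at 25 uM first; displacement of specific binding (loss of signal) versus DMSO.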

Assay [11] concerns guinea pig Muscarinic, Peripheral (Mperiperal) Receptor, Non-selective Binding, gene 100379235. The assay is described as follows: NVS_GPCR_gMPeripheral_NonSelective: NovaScreen (NVS) G Protein-Coupled Receptor Assay for guinea pig Muscarinic, Peripheral (Mperiperal) Receptor, Non-selective Binding (AID 2283250). In short, it runs like this:
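Guinea pig bladder membranes, radioligand binding read 1 h after dosing by filter scintillation counting; loss of signal vs DMSO. Primary duplicate screen at 25 uM, then concentration-response up to 50 uM.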

Assay [12] has as its target human Serotonin, 5-Hydroxytryptamine Receptor 5A (5HT5A), HTR5A (gene 3361) (UniProt P47898). As to the kind of experiment: NVS_GPCR_h5HT5A: NovaScreen (NVS) G Protein-Coupled Receptor Assay for human Serotonin, 5-Hydroxytryptamine Receptor 5A (5HT5A) (AID 2283251). In short, it runs like this:
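Cell-free radioligand displacement binding on HEK293-derived membrane protein, 1 h incubation, filter-based scintillation counting. Primary screen in duplicate at 25 uM, actives followed in concentration series; loss of signal fitted versus DMSO.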

In assay [13] the target is human Serotonin, 5-Hydroxytryptamine Receptor 6 (5HT6), HTR6 (gene 3362) (UniProt P50406). As to the kind of experiment: NVS_GPCR_h5HT6: NovaScreen (NVS) G Protein-Coupled Receptor Assay for human Serotonin, 5-Hydroxytryptamine Receptor 6 (5HT6) (AID 2283253). In short, it runs like this:
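Radioligand binding to 5HT6 in HEK293-derived membranes, cell-free, 1 h after dosing; bound ligand measured by filter-based scintillation counting. Primary screen in duplicate at 25 uM; actives retested in concentration series.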

Assay [14] has as its target human Serotonin, 5-Hydroxytryptamine Receptor 7 (5HT7), HTR7 (gene 3363) (UniProt P34969). As to the kind of experiment: NVS_GPCR_h5HT7: NovaScreen (NVS) G Protein-Coupled Receptor Assay for human Serotonin, 5-Hydroxytryptamine Receptor 7 (5HT7) (AID 2283255).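 Further: hits reduce specific radioligand binding relative to DMSO.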 In short, it runs like this:
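Radioligand displacement on membranes from CHO cells expressing human 5HT7, 1 h incubation, filter-based scintillation counting. Primary screen used a single 25 uM concentration in duplicate; actives were followed up in concentration series.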

The target in assay [15] is human Adenosine A2a Receptor (AdoRA2a), ADORA2A (gene 135) (UniProt P29274). The assay is described as follows: NVS_GPCR_hAdoRA2a: NovaScreen (NVS) G Protein-Coupled Receptor Assay for human Adenosine A2a Receptor (AdoRA2a) (AID 2283256). In short, it runs like this: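 Cell-free radioligand binding on membranes from HEK293 expressing the receptor; competitive displacement read 1.5 h after dosing by filter-based scintillation counting. Primary screen in duplicate at 25 uM; actives followed in concentration series, with DMSO as baseline.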
human Adenosine A2a Receptor (AdoRA2a), ADORA2A (gene 135), sequence (P29274 whole entry, looked up): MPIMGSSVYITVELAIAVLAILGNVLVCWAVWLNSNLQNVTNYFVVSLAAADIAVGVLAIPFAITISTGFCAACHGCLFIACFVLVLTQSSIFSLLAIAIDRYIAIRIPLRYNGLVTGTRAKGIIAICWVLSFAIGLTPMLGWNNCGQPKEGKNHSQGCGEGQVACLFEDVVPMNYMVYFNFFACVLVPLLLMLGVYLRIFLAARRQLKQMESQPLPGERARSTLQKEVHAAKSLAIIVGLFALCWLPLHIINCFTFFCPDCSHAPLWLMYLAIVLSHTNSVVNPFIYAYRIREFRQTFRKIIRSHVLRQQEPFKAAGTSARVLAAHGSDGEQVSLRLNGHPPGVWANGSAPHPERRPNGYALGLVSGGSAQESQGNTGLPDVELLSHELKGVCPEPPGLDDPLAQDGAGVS

Assay [16] addresses rat Catechol-O-Methyl Transferase (COMT), Comt (gene 24267) (UniProt P22734). The assay is described as follows: NVS_ENZ_rCOMT: NovaScreen (NVS) Enzymatic Assay for rat Catechol-O-Methyl Transferase (COMT) (AID 2283235). In short, it runs like this: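 Cell-free enzyme activity with protein extracted from rat dorsal striatum, measured by HPLC with absorbance detection. Compounds screened at 25 uM in duplicate; actives then run in concentration-response up to 50 uM, loss of signal versus DMSO.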

guinea pig Opioid, Kappa 1 Receptor (OpiateK), OPRK1 (gene 100135587), sequence (P41144 whole entry, looked up): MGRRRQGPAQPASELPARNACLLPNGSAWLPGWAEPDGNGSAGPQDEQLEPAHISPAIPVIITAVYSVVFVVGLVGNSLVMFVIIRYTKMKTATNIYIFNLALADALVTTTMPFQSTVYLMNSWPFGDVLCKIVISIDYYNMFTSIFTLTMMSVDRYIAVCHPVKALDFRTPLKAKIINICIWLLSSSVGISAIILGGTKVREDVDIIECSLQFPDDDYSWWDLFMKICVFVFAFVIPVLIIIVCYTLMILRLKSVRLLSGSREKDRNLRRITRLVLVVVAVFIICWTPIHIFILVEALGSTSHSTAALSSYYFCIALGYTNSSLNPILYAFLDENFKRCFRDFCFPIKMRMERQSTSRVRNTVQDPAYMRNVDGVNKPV
human Serotonin, 5-Hydroxytryptamine Receptor 5A (5HT5A), HTR5A (gene 3361), sequence (P47898 whole entry, looked up): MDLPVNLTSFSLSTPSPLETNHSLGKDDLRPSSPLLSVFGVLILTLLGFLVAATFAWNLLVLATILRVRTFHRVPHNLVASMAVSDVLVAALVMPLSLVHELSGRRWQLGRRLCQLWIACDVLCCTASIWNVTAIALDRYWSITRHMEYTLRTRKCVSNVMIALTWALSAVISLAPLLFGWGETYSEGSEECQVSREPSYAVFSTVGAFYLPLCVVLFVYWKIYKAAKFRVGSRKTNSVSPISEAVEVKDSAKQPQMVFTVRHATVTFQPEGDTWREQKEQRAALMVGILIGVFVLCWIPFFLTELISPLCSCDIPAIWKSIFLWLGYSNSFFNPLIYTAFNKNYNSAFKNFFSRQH
sheep Cyclooxygenase-1 (Cox1), PTGS1 (gene 443551), sequence (P05979 whole entry, looked up): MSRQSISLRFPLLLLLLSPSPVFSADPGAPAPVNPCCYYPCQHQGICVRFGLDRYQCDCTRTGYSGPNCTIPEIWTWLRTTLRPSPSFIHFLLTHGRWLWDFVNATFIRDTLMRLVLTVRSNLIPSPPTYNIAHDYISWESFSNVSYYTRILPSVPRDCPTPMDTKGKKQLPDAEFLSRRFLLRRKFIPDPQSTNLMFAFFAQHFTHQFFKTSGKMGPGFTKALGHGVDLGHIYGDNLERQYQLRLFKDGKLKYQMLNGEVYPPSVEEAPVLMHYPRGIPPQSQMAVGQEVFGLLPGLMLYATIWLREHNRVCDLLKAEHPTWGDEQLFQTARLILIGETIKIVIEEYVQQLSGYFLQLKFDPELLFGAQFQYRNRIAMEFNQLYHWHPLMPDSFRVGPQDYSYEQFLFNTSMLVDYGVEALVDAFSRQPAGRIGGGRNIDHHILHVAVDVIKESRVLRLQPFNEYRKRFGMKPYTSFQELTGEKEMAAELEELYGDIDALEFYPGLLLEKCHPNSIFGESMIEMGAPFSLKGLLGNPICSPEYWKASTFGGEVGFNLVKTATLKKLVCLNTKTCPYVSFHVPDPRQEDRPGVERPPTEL
human Serotonin, 5-Hydroxytryptamine Receptor 7 (5HT7), HTR7 (gene 3363), sequence (P34969 whole entry, looked up): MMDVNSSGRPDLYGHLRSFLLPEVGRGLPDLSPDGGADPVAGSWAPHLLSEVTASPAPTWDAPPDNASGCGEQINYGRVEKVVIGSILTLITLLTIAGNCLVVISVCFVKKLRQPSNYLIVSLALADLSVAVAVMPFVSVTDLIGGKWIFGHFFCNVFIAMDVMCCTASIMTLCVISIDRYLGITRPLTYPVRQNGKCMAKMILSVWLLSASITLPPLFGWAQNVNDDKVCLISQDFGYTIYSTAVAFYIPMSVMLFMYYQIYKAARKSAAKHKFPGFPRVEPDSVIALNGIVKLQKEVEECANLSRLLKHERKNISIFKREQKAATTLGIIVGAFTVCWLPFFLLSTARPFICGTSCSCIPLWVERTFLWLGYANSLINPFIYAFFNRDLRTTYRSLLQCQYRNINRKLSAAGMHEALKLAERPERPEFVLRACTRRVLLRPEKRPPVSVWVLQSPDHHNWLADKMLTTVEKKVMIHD
Adenosine receptor A1 (Bos taurus), sequence (P28190 whole entry, looked up): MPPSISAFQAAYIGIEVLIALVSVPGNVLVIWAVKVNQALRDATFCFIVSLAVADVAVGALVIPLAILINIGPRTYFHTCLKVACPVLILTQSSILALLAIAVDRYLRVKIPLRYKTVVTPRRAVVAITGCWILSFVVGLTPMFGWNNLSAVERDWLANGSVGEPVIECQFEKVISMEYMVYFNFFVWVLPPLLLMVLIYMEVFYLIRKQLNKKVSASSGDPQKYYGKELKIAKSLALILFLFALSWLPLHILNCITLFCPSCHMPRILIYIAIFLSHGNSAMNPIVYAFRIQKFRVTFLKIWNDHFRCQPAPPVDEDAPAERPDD
sheep Cyclooxygenase-2 (Cox2), PTGS2 (gene 443460), sequence (P79208 whole entry, looked up): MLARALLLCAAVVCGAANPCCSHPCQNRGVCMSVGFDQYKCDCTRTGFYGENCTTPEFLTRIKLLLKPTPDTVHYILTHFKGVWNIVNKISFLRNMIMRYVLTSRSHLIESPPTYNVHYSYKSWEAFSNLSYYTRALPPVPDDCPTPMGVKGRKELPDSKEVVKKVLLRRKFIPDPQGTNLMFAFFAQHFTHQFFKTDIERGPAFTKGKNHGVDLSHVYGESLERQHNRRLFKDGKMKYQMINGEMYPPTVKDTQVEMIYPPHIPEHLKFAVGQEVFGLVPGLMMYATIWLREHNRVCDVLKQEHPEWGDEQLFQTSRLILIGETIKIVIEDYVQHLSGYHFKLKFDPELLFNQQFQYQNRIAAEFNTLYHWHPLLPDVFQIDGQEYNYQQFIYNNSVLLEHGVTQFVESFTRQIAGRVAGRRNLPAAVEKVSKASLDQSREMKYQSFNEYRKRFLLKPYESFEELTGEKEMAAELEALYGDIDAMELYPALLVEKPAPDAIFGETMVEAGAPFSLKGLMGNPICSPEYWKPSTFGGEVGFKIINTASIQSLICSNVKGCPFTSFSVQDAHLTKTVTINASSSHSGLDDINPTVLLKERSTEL

With `CCCCOC(=O)c1ccc(O)cc1`, the result in assay [1], in [3] and in assay [4] was inactive. Besides, the figures for the AC50 in [2] and in assay [5] were 7.62 µM (active) and 11.7 µM (active), respectively.

For the compound `CCCCCc1ccc(N)cc1`, the AC50 in assay [6] is 7.04 µM (active).

`Oc1ccc2ccccc2c1`: the AC50 in [6] is 5.35 µM (active). For the same compound, in assay [5], the outcome was inactive.

As to `CCN(CC)C(=O)c1cc(S(=O)(=O)Cc2ccccc2)c(N2CCC(c3ccccc3)CC2)cc1N(CC)CCN(C)C`, the compound was called inactive in assay [3], in [8] and in [9]. Also, the AC50 in [7] is 6.88 µM (active); in assay [10] it was 8.55 µM (active); in assay [11], 12 µM (active); in assay [12], 4.84 µM (active); in assay [4], 23.4 µM (active); in [13], 0.971 µM (active). Moreover, the figures for the AC50 in [5] and in [14] were 6.22 µM (active) and 8.87 µM (active), respectively.

In the case of `CCCCCCCCCCCO`, the call in [1] and in assay [9] was inactive.

On to `O=c1c(-c2ccc(O)cc2)coc2cc(O)cc(O)c12`, for which the compound was called inactive in assay [6] and in assay [5]. In addition, the figures for the AC50 in [8] and in assay [15] were 18.9 µM (active) and 6.03 µM (active), respectively.

For `CCCCCCCCOC(=O)c1cc(O)c(O)c(O)c1`, the AC50 in assay [2] was 18.3 µM (active); in [16], 2.54 µM (active); in assay [12], 25 µM (active); in [5] it was 12.4 µM (active); in assay [14], 17 µM (active); in assay [15] it was 8.09 µM (active). The outcome in assay [6] was inactive.

With `CC1=CC(=O)/C(=C(/C)O)C(=O)O1`, the outcome in assay [2] was inactive.

Consider `CO[C@H]1/C=C/O[C@@]2(C)Oc3c(C)c(O)c4c(O)c(c(/C=N/N5CCN(C)CC5)c(O)c4c3C2=O)NC(=O)/C(C)=C\C=C\[C@H](C)[C@H](O)[C@@H](C)[C@@H](O)[C@@H](C)[C@H](OC(C)=O)[C@@H]1C`, for which the values for the AC50 in assay [2] and in assay [6] were 7.74 µM (active) and 3.36 µM (active), respectively.

Turning to `CN(C)c1ccc(C(=C2C=CC(=[N+](C)C)C=C2)c2ccc(N(C)C)cc2)cc1`, the AC50 in assay [1] was 0.572 µM (active); in assay [8] it was 13.6 µM (active); in [9], 11.2 µM (active); in assay [11], 5.05 µM (active); in assay [12], 1.99 µM (active); in assay [4], 4.24 µM (active). The concentration at half-maximal activity (AC50) in assay [13] is 13.9 µM (active); in assay [5], 10.5 µM (active); in assay [14], 4.11 µM (active).

As to `CCCCCCCCCCCCO`, the compound was classed as inactive in assay [1].
